Source: PubChem
Rows were chosen to be rich in hits. Some 9.3% of all compounds tested hit in one or more screens of this group.
ELG1 repair inh – ELG1-dependent DNA repair inhibition; AID 504467; HEK293T ELG1-luciferase reporter, luminescence, 16 h; DNA damage induced by 5-fluorouridine; hit rate 2.3% among 330,000; Potency, µM (doses to about 46.1 µM), hits mostly inhibitors; also: nearly all actives have a fitted effect of over 55% in size
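DMSO vehicle served as the neutral condition. Each well held 2,000 cells given 5-fluorouridine plus compound; after 16 hr at 37 °C/5% CO2, ONE-Glo was added and luciferase measured 30 min later.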
ELG1 genotox – genotoxicity induction in ELG1-luciferase HEK293T cells. HEK293T ELG1-luciferase reporter, luminescence, 16 h. Potency, µM (top dose mostly 46 µM), usual class: activators. hit rate 1.3% among 330,000. AID 504466; also: nearly all actives have a fitted effect of over 60% in size
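Luminescence read-out: rising ELG1-luciferase signal, reflecting elevated ELG1 protein under genetic stress, flags genotoxic compounds. Cells were treated for 16 hr at 37 °C before ONE-Glo detection.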
NPC1 promoter act – activators of NPC1 promoter; hit rate 2.4% among 320,000; AID 485313; Huh7 NPC1 promoter luciferase reporter, 24 h; Potency, µM (top dose mostly 9.22 µM), most hits filed as activators; also: nearly all actives have a fitted effect of over 60% in size
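Huh7 cells stably carrying NPC1 promoter–luciferase, plated in Opti-MEM with 10% FBS for 2 h, were exposed to compound in DMSO for 24 h at 37 °C; luciferase reagent was added for 10 min and luminescence read.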
FLuc modulator – inhibits or activates purified firefly luciferase, miR-21 counter-screen; P08659; AID 588342; hit rate 6.9% among 360,000; Potency, µM (titrated, usually from 57.5 µM), most hits filed as inhibitors; purified FLuc, Km substrates, luminescence inhibition; also: nearly all actives have a fitted effect of over 55% in size
Target sequence (P08659 whole entry, looked up): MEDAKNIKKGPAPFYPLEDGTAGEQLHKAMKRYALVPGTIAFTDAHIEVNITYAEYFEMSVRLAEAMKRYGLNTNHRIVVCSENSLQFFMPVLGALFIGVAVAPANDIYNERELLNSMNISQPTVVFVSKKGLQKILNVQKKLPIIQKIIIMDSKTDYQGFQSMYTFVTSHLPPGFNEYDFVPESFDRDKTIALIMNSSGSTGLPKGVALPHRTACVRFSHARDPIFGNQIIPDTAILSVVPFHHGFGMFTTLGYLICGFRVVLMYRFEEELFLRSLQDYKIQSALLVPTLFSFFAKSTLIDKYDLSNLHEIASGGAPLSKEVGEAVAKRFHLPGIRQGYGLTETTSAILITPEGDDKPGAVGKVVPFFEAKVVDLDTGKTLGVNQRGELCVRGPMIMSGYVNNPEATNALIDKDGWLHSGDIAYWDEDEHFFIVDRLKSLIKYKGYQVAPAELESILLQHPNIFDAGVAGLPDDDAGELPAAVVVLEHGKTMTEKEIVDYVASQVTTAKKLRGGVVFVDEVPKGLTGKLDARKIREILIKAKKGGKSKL
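Purified P. pyralis luciferase, 10 nM final, with Km-level 10 uM D-luciferin and 10 uM ATP in 50 mM Tris acetate pH 7.5, 10 mM Mg acetate, 0.01% Tween-20, 0.05% BSA; 6-point qHTS titration about 60 µM downward; luminescence read.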
Rab9 prom act – activates the Rab9 promoter. Huh7 Rab9 promoter-luciferase reporter, luminescence, 24 h. Potency, µM (top dose mostly 9.22 µM), usual class: activators. hit rate 2.8% among 320,000; also: nearly all actives have a fitted effect of over 60% in size
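Huh7 reporter line, Rab9 promoter upstream of luciferase. Compound exposure 24 h at 37 °C in reduced-serum medium with 10% FBS. Read-out: luminescence.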
SMN2 splice up – enhancers of SMN2 splice variant expression; Potency, µM (doses to about 46.1 µM), actives largely listed as activators; HEK293 SMN2-luciferase splicing reporter, luminescence, 30-36 h; hit rate 2.8% among 210,000; also: nearly all actives have a fitted effect of over 55% in size
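HEK293 cells carry an SMN2 minigene-luciferase reporter in which exon 7 inclusion puts luciferase in frame. Cells were seeded at 2000 cells/well, attached for 10-12 hours, then exposed to compounds for 30-36 hours at 37C before ONE-Glo luminescence.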
Numbers stand for hits; - = inactive; ? = inconclusive; . = not tested or not shown; [ ] = another dose, or the depositor's remark. Calls follow the shape of the dose curve; as a rule, active = well fitted curve in the direction sought with a large enough effect; inconclusive = small, poorly fitted or top-dose-only effect, or another doubt; inactive = no such curve, though single readings can be large; an effect the other way counts as inactive or inconclusive.

SMILES	ELG1 repair inh	ELG1 genotox	NPC1 promoter act	FLuc modulator	Rab9 prom act	SMN2 splice up
Cc1ccc(NC(=O)N2CCc3ccccc32)cc1	?	?	0.708µM	0.536µM	0.631µM	1.26µM
Clc1ccc(N2CCN(c3ncnc4c3cnn4-c3ccccc3)CC2)cc1Cl	.	.	.	-	.	.
O=C(NCc1cccs1)c1csc2c1CCCCC2	-	-	-	-	-	-
CCc1ccccc1Nc1ncnc2c1cnn2-c1ccc(Cl)cc1	.	.	.	12µM	.	.
N#C/C(=C\c1ccc(OCc2ccc(C(=O)O)cc2)cc1)C(=O)N1CCOCC1	?	?	?	17µM	2.8µM	1.6µM
COc1ccc(C(=O)/C=C/c2cn(CN3CCN(C)CC3)c3ccccc23)cc1	?	?	-	6.01µM	-	-
Cc1ccc(NC(=O)CCc2c(C)nn(-c3ccc(N4CCOCC4)nn3)c2C)cc1F	-	-	?	13µM	?	.
O=C(CNS(=O)(=O)c1ccc(Br)cc1)NCc1cccnc1	-	-	-	-	-	.
Cc1cc(C=C2C(=O)CCCC2=O)c(C)n1-c1ccccc1	-	-	-	17µM	-	-
O=C(NC(=S)Nc1ccccc1F)C1CCCCC1	?	?	-	?	-	.
COC(=O)C1CCN(c2ccc([N+](=O)[O-])cc2[N+](=O)[O-])CC1	-	-	-	-	-	.
COc1ccc(OCC(=O)Nc2nc3ccccc3[nH]2)cc1	?	20.6µM	?	4.78µM	?	-
C/C(=N\NC(=O)c1ccccc1)c1cccc(Br)c1	?	?	?	13.5µM	2.51µM	?
O=c1c(-c2nc3ccccc3o2)c2oc3ccccc3n2c2ccccc12	5.2µM	-	-	?	-	-
CSc1n[nH]c(NCc2ccc(C)cc2)n1	?	?	-	23.9µM	?	15.8µM
CCn1c(N2CCN(S(=O)(=O)c3ccc(Cl)cc3)CC2)nc2ccccc21	14.6µM	-	-	-	-	-
O=C(COC(=O)c1cc(S(=O)(=O)N2CCOCC2)ccc1O)NCCc1ccccc1	-	-	-	-	-	-
O=C1N(Cc2ccccc2Cl)c2ccccc2C1(O)c1c[nH]c2ccccc12 (centres undefined)	.	.	.	-	.	-
COc1ccc(C(=O)N=c2sc3ccccc3n2C)cc1OC	?	?	2.5µM	11µM	2.2µM	18µM
COc1cc(/C=N/NS(=O)(=O)c2ccc(C)cc2)ccc1OCc1ccc(C(=O)O)cc1	?	?	0.79µM	0.024µM	4.5µM	.
Cc1cccnc1Sc1c([N+](=O)[O-])ncn1C	-	-	-	-	-	-
O=C(CCCCCn1c(=O)c2sccc2n(Cc2ccc(Cl)cc2)c1=O)NCc1ccc2c(c1)OCO2	.	.	.	-	.	-
O=C(c1cc2c(=O)oc3ccccc3c2s1)N1CCOCC1	?	-	-	17µM	-	-
Cc1cccc(-n2c(C)cc(/C=N\NC(=O)c3ccco3)c2C)c1	?	?	?	9.5µM	1.1µM	-
Cc1cc(CNC(=O)c2cc(COc3ccc(F)c(F)c3)on2)nn1C	?	?	2.8µM	?	1.3µM	.
SMILES	ELG1 repair inh	ELG1 genotox	NPC1 promoter act	FLuc modulator	Rab9 prom act	SMN2 splice up
CC1CCCN(C(=O)COc2ccc(NC(=O)c3cccs3)cc2)C1 (centres undefined)	-	-	-	9.5µM	-	-
CC(C)C(=O)NCCc1c[nH]c2ccccc12	-	-	-	-	-	-
COc1cc2c(cc1OC)-c1cc(OCc3ccccc3Cl)nc(=O)n1CC2	16µM	-	-	?	?	?
COc1ccc(-c2noc(CSc3nnc(C)n3-c3ccc(F)cc3)n2)cc1	.	.	.	-	.	-
COCCNC(=O)C1CC2Cn3c(nc4ccccc43)C2N1C (centres undefined)	-	-	-	-	-	.
Cc1ccc(/C=N/NC(=O)Cc2cccn2C)cc1	?	-	-	?	?	.
COc1cccc(C(=O)N=c2sc3cc(S(C)(=O)=O)ccc3n2C)c1	?	?	?	-	3.5µM	-
Cc1cc(/C=C2\C(=O)NN(c3ccccc3)C2=O)c(C)n1-c1ccccc1O	?	?	2.8µM	1.3µM	2.8µM	.
CN(C)c1ccc(N=Cc2ccco2)cc1	?	?	-	4.8µM	-	-
O=C(CSc1ccccc1)NCC1(N2CCCCC2)CCCCC1	-	-	-	-	-	.
O=C(Cc1c[nH]c2ccccc12)NCc1ccc(Cl)cc1	?	-	-	?	-	-
CC(=O)Nc1ccc2oc(-c3cc(F)c(F)cc3Cl)nc2c1	?	1.8µM	0.32µM	1.9µM	0.4µM	8.9µM
N#Cc1ccc(-c2nc3ccccc3c(=O)n2O)cc1	?	-	-	-	-	.
O=C(NNS(=O)(=O)c1ccc2ccccc2c1)c1cccs1	-	-	-	-	-	-
CCCCC(=O)N1CCN(c2nc(-c3ccc(F)cc3)cs2)CC1	-	-	-	?	-	.
COCn1c(=O)c2c(nc(SC3=NCCS3)n2Cc2ccccc2C)n(COC)c1=O	18µM	-	-	-	-	-
N#Cc1ccccc1CSc1ccc(-c2nc3ccccc3[nH]2)cn1	-	?	-	19µM	-	-
CC(NC(=O)/C(=C\c1cccc([N+](=O)[O-])c1)NC(=O)c1ccco1)C(=O)O (centres undefined)	-	-	-	15µM	-	-
COCC1COS(=O)(=O)NC1(C)C (centres undefined)	?	-	-	-	-	.
CC(=O)c1cc(-c2ccc(F)cc2)n(CC(=O)NC(C)c2ccccc2)c1C (centres undefined)	.	.	.	-	.	.
Cn1cnnc1SCC(=O)Nc1ccc(OCc2ccccc2)cc1	?	-	-	15µM	?	?
O=C(Oc1ccccc1Cl)C1CCN(C(=O)c2ccc(F)cc2)CC1	-	-	-	-	-	.
O=C(NNC(=S)Nc1ccccc1)c1cccs1	?	?	?	?	1.58µM	10µM
O=C(CCl)Nc1ccc(N=Nc2ccccc2)cc1	?	-	-	6.01µM	-	-
Cc1cc(C)nc(NS(=O)(=O)c2ccc(NC(=O)c3cccs3)cc2)n1	-	-	-	-	-	-
SMILES	ELG1 repair inh	ELG1 genotox	NPC1 promoter act	FLuc modulator	Rab9 prom act	SMN2 splice up
CCCOC(=O)CSc1nnc(-c2ccc(Cl)cc2Cl)o1	-	-	-	15.1µM	-	-
CCCCc1nc2cc(C(=O)NC(C)c3cnn(C)c3)ccc2o1 (centres undefined)	?	?	?	?	4µM	.
COc1ccc(-c2csc(-c3cc4ccccc4oc3=N)n2)cc1	-	-	-	5.4µM	-	-
COc1ccc(/C=N/NC(=O)c2ccc3c(c2)OCCO3)cc1[N+](=O)[O-]	-	-	-	-	-	-
Cc1ccc(Nc2nc(N)nc(CCl)n2)c(C)c1	?	-	-	10.7µM	-	.
O=C(/C=C/c1ccc(Cl)cc1)NC(=S)Nc1ccc(C(=O)O)cc1	-	-	-	-	-	.
